# Source: PubChem BioAssay (National Center for Advancing Translational Sciences (NCATS))
# An excerpt weighted towards active compounds, which were near 4.6% of everything screened.
# D1 potentiator: enhances dopamine response at the human D1 receptor; P21728; HEK293 TREx D1 cells, calcium flux, dopamine EC20 potentiation; potentiation, % at 10 µM; hit rate 0.036% among 360,000; AID 504651; in the data active means potentiation above about 30%; further: 0% is about no effect
# TRHR agonist: agonists of human TRH receptor. activation, % at 2 µM. P34981. hit rate 0.18% among 360,000. TRHR cells, calcium flux fluo-8, FDSS agonist mode; further: 0% is about no effect
# Target sequence (P34981 whole entry, looked up): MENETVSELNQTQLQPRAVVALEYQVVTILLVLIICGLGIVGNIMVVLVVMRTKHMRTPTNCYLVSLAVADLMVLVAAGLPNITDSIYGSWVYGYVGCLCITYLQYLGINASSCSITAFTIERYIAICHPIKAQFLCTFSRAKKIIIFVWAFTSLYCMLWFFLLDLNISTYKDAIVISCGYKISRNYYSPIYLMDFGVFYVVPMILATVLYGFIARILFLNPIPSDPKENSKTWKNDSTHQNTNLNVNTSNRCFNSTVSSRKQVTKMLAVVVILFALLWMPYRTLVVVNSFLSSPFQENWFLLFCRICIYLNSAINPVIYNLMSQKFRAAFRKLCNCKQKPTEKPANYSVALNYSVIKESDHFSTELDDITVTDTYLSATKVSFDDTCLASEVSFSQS
#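 Agonist-mode FDSS calcium read (Ex 480/Em 530, 1 s cycles) in 1536-well TRHR cells with fluo-8 dye, after 10-cycle baseline and 23 nL compound addition; TRH at EC20 (10 nM final) added afterwards for the enhancer phase.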
# D1 antag: human D1 dopamine receptor antagonism; P21728; HEK293 TREx D1 cells, calcium flux, dopamine EC80; stronger effect = lower value; activity change, negative = inhibition, % at 10 µM; hit rate 3.2% among 360,000; in the data active means activity change below about -30%; further: on the % scale 0 is the no-effect control and ±100 the full control effect
#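 Compound effects on dopamine-evoked calcium signalling were measured in tetracycline-induced HEK293 Trex D1 cells. Dopamine at EC80 followed a 180 s compound pre-read, and fluorescence was tracked kinetically for 180 s more.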
# TRHR enhancer: allosteric enhancers of human TRH receptor; TRHR cells, fluo-8 calcium fluorescence, EC20 TRH enhancement; enhancement, % at 2 µM; hit rate 0.66% among 360,000; AID 493056; in the data active means enhancement above about 30%; further: 0% is about no effect
#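 TRHR-expressing cells loaded with fluo-8 calcium dye were read kinetically (ex 480/em 530) during compound addition, then stimulated with an EC20 of TRH (10 nM final). Enhancement of the Gq-mediated intracellular calcium response was scored.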
# D1 agonist: agonists of human D1 dopamine receptor. HEK293 T-REx D1 cells, calcium flux, agonist mode. activation, % at 2 µM. hit rate 1% among 360,000. AID 504660; further: 0% is about no effect
#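 Inducible HEK293 T-REx D1 cells, force-coupled to calcium signalling, were plated at 4000 cells/well with tetracycline and held overnight at 30 C. After no-wash calcium dye loading, compound-evoked calcium rise over 180 s flagged agonists.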
# Numbers without * were called inactive; . = no result shown. Unless noted, no stated cut-off is given here; in the data, active means activation above about 30%; inactive means the rest.
SMILES,D1 potentiator,TRHR agonist,D1 antag,TRHR enhancer,D1 agonist
CCc1cccc(NC(c2ccccc2)c2nnc(-c3ccccc3F)o2)c1 (stereo not given),0,0,7,14,2
OC(CCN1CCCCC1)(c1ccccc1)C1C[C@@H]2C=C[C@H]1C2 (stereo not given in full),-4,-1,24,-10,12
CC(C)CCN(Cc1ccco1)S(=O)(=O)c1csc(C(N)=O)c1,-3,0,2,-7,3
O=C(NC1CCN(Cc2ccccc2)CC1)c1ccccc1OCc1ccccc1Cl,-5,2,-38*,-12,5
CCc1nc(-c2ccccc2)cc(=O)[nH]1,-1,0,38,-5,-1
Cc1ccc(-c2noc(COc3ccc(Br)c(C)c3)n2)cc1,-7,1,-4,-1,12
Cc1cccc(C(=O)NC(=S)Nc2ccccc2C(F)(F)F)c1,-3,0,7,32*,8
O=C1CC(c2ccc(F)cc2)Sc2nc(C34CC5CC(CC(C5)C3)C4)nn21 (stereo not given),-8,0,-52*,30,2
CSCCC(NC(=O)C1CCCCC1)C(=O)Nc1ccc(F)c(Cl)c1 (stereo not given),0,0,-4,0,1
COc1ccc(N(CC(=O)Nc2cc(C)ccc2C)S(=O)(=O)c2ccc(OC)c(OC)c2)cc1,-4,0,2,2,4
O=S(=O)(c1cc(F)ccc1F)N1CCN(c2ccccn2)CC1,0,0,-52*,6,0
Cc1ccc(S(=O)(=O)Nc2ccc(S(=O)(=O)Nc3nccs3)cc2)c([N+](=O)[O-])c1,-2,0,15,58*,-1
Cc1ccc(C2(CCNC(C)c3cccs3)CCOC(C(C)C)C2)cc1 (stereo not given),10,2,14,3,6
Cc1ccc(C2C(=O)N(C3CCCCCC3)CC(=O)N2C(C)C)cc1 (stereo not given),4,-1,-11,-1,-4
O=S(=O)(NCc1ccc(F)cc1)c1ccc(N2CCCCS2(=O)=O)cc1,0,1,7,-1,10
COC(=O)Nc1sc(C)nc1-c1ccccc1,.,0,.,-4,.
CS(=O)(=O)N(CC(=O)N1CCCC1)c1cc(Cl)c(Cl)cc1Cl,-7,-1,-14,9,39*
COc1ccc(NC(=O)C2CCN(C3=NS(=O)(=O)C(c4ccc(C)c(C)c4)=C3C)CC2)cc1OC,-7,0,4,3,2
CN1CCN(S(=O)(=O)c2ccc(NC(=O)Nc3cccc(Cl)c3)cc2)CC1,-9,3,-48*,-2,11
Cc1cccc(N2CCN(C(=S)Nc3ccc4nc(N5CCN(C)CC5)cc(C)c4c3)CC2C)c1 (stereo not given),-6,1,-73*,-1,3
COc1cccc(NC(=O)COc2ccc(C(=S)N3CCN(C)CC3)cc2OC)c1,-1,1,-31*,0,8
Brc1c(CSc2nc3ccccc3s2)nc2ncccn12,-3,0,11,6,2
C=CCn1ccc(=NC=C(C#N)C#N)c2ccccc21,-12,17,-6,0,31*
O=C(NNc1c([N+](=O)[O-])cc(C(F)(F)F)cc1[N+](=O)[O-])c1ccco1,5,2,-36*,-4,21
Cc1cc(C(=O)COc2ccccc2Cl)c(C)n1-c1ccc2c(c1)OCO2,-5,0,0,-2,2
SMILES,D1 potentiator,TRHR agonist,D1 antag,TRHR enhancer,D1 agonist
N/C(=N\NC(=O)c1cccs1)c1cc2ccccc2oc1=O,-2,-1,-13,3,2
CCOC(=O)c1c(NS(=O)(=O)c2cccc(OC)c2)sc2c1CCC2,0,-1,-8,5,64*
CCCC(=O)C1=C(O)C(C(=O)OC)C(C)(C)CC1=Nc1ccccc1 (stereo not given),-3,0,-46*,-4,1
COc1ccc(NC(=O)CO/N=C2\CCCc3nonc32)cc1,7,0,-5,7,4
Cc1cc(OCC(=O)Nc2ccc(N3CCN(C)CC3)cc2)ccc1Cl,-19,0,-83*,-6,24
Cc1nnc(-c2ccccc2)nc1N1CCOCC1,0,4,65,-7,6
CCOc1cc(/C=N/NC(=O)C(=O)NCc2cccnc2)ccc1O,-3,0,-35*,-1,-1
CCc1ccc(C(=O)c2cn(CC(=O)Nc3ccc4c(c3)OCO4)c3ccc(F)cc3c2=O)cc1,1,1,5,5,6
CCN1CCCC1CNC(=O)Cn1nc(C)n2c(cc3cc(F)ccc32)c1=O (stereo not given),3,1,10,35*,3
COC(=O)c1c(NC(=O)c2ccccc2)sc2c1CC(C)(C)NC2(C)C,-2,0,-31*,-3,2
Oc1ccccc1C1C=C(c2ccc3c(c2)OCO3)NC(c2c(F)cccc2Cl)N1 (stereo not given),2,1,32,4,12
Cc1ccc(C(=O)c2oc3ccccc3c2NC(=O)c2nc(S(C)(=O)=O)ncc2Cl)cc1F,0,-1,7,-1,-1
O=C(CCC1N=C2c3ccccc3N=C(SCC(=O)Nc3ccccc3F)N2C1=O)NCc1cccs1 (stereo not given),-1,0,-38*,-2,1
CC(C)CNC(=O)C1=CC(c2ccc3c(c2)OCO3)=NS(=O)(=O)N1C,-3,1,-21,-6,9
CCOc1cc2[nH]c(=O)n(CCCCC(=O)N3CCN(c4ccc(OC)cc4)CC3)c(=O)c2cc1OCC,-1,-1,-9,0,-2
COc1ccc(OC)c(C(=O)CSc2nnc(Cc3cccs3)n2CCc2ccccc2)c1,3,-1,3,-7,51*
CCOC(=O)c1ccccc1NC(=O)CN1CCCN(Cc2cccc(Cl)c2)S1(=O)=O,-2,1,-1,-1,8
CCN(CC)CCNC(=O)c1sc2ncccc2c1-n1cccc1,0,1,-36*,1,5
CC(C)CNS(=O)(=O)c1ccc(CCC(=O)N2CCN(c3ccc(F)cc3)CC2)cc1,-8,0,-32*,-2,3
N#CCCn1c(=O)n(CCC#N)c2ccccc21,-8,0,-38*,-6,1
CC1CCCCN1C(=O)Cn1c(=O)oc2cc(S(=O)(=O)N3CCCC3)ccc21 (stereo not given),-1,-2,9,34*,7
Cc1noc(/C=C/c2ccco2)c1S(=O)(=O)N1CCC(C(=O)Nc2ccc(F)cc2F)CC1,3,1,-1,-5,3
COc1ccc(/C=C2\SC(=O)N(CCCC(=O)Nc3ccc(C(=O)O)cc3)C2=O)cc1OC,0,-1,4,8,0
COc1ccc(/C=N/NC(=O)c2cccc(NC(C)=O)c2)c(OC)c1,-4,0,4,-1,1
CC(C)(C)OC(=O)Cc1nnc(-c2cc3ccccc3[nH]2)o1,-1,1,7,-7,3
CC(=O)c1ccc(NC(=O)Nc2ccc(Cl)cc2)cc1,-5,-1,-35*,-4,30
